PubChem BioAssay (EPA / NIEHS)
Inconclusive results are not listed. Calls of active or inactive are those of the source. How the source made its calls, unless noted: active means hit-call score of the fitted dose curve at least 0.9, where 1 is the maximum; inactive means score below 0.9.

Experiments:
[1] = target: Nucleoli Translocation, AR (gene 367) (UniProt P10275); assay: UPITT_HCI_U2OS_AR_TIF2_Nucleoli_Antagonist: University of Pittsburgh U2OS Androgen Receptor-Transcriptional Intermediary Factor 2 (AR-TIF2) Antagonism High Content Imaging Assay for Nucleoli Translocation (AID 2283997; active means hit-call score of the fitted dose curve at least 0.9, where 1 is the maximum)
Nucleoli Translocation, AR (gene 367), sequence (P10275 whole entry, looked up): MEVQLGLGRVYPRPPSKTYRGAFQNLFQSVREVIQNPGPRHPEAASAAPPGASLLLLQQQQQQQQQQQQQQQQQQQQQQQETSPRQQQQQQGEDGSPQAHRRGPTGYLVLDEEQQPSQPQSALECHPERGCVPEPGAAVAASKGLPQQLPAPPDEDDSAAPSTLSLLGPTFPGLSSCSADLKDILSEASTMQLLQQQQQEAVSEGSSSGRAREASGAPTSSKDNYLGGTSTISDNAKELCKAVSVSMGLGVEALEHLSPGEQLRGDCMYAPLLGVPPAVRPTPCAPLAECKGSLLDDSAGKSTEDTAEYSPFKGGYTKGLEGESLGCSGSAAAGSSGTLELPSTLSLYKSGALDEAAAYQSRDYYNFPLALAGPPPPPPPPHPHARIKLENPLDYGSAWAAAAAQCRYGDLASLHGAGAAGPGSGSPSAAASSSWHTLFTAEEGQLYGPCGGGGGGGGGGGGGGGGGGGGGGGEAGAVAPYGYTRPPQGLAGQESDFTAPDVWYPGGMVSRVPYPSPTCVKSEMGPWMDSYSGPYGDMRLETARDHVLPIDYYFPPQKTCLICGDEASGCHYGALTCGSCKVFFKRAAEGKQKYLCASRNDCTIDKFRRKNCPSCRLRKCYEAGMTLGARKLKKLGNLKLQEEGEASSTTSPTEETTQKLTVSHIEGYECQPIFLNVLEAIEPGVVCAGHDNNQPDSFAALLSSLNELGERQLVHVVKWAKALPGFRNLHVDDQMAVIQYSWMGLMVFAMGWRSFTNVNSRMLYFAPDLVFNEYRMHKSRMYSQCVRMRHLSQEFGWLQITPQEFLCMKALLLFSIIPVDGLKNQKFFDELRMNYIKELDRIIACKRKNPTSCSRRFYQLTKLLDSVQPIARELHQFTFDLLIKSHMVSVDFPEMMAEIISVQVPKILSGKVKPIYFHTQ
Procedure, shortened: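 U2OS cells expressing RFP-tagged human AR and GFP-tagged TIF2 were imaged by high-content fluorescence microscopy for red AR signal in the nucleolar region. Compounds were screened at 20 uM final (0.2% DMSO), with activity fitted relative to DHT as baseline.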

[2] = target: Ratio of Nucleoli Translocation and Cytoplasm, AR (gene 367) (UniProt P10275); assay: UPITT_HCI_U2OS_AR_TIF2_Nucleoli_Cytoplasm_Ratio_Antagonist: University of Pittsburgh U2OS Androgen Receptor-Transcriptional Intermediary Factor 2 (AR-TIF2) Antagonism High Content Imaging Assay for Ratio of Nucleoli Translocation and Cytoplasm (AID 2283999; active means hit-call score of the fitted dose curve at least 0.9, where 1 is the maximum;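 further: antagonists lower the DHT-driven ratio of nucleolar to cytoplasmic red signal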)
Ratio of Nucleoli Translocation and Cytoplasm, AR (gene 367), sequence (P10275 whole entry, looked up): as above
Procedure, shortened: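 U2OS cells co-expressing RFP-tagged human AR and GFP-tagged TIF2, antagonist mode with DHT as baseline. Nucleolar-to-cytoplasmic red fluorescence ratio imaged by high-content microscopy; final compound 20 uM (0.2% DMSO) primary, 0.195–50 uM (0.5% DMSO) concentration-response.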

[3] = target: Ratio of Nucleoli Translocation and Cytoplasm, AR (gene 367) (UniProt P10275); assay: UPITT_HCI_U2OS_AR_TIF2_Nucleoli_Cytoplasm_Ratio_Agonist: University of Pittsburgh U2OS Androgen Receptor-Transcriptional Intermediary Factor 2 (AR-TIF2) Agonism High Content Imaging Assay for Ratio of Nucleoli Translocation and Cytoplasm (AID 2284000; active means hit-call score of the fitted dose curve at least 0.9, where 1 is the maximum;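 further: hits raise the red nucleolar to cytoplasm ratio above vehicle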)
Procedure, shortened: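 U2OS cells expressing RFP-tagged human AR and GFP-tagged TIF2 were imaged by high-content fluorescence microscopy. The endpoint is the ratio of nucleolar to cytoplasmic red fluorescence, fitted for gain of signal relative to DMSO. Concentration-response spanned 0.195 to 50 uM final (0.5% DMSO).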

[4] = CCTE_Shafer_MEA_acute_spike_number: CCTE's Neural Acute Assay for Total Number of Spikes, Shafer Lab (AID 2284008)
Procedure, shortened: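 Rat primary cortical neurons on 48-well MEA plates, DIV 13 or 15, at 37 C. 40 min baseline then 40 min with compound (0.03-40 uM); spikes detected at 8x rms noise, expressed as percent change from baseline.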

[5] = CCTE_Shafer_MEA_acute_firing_rate_mean: CCTE's Neural Acute Assay for Mean Firing Rate, Shafer Lab (AID 2284009);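 further: analyzed for loss of signal so actives lower firing rate relative to DMSO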
Procedure, shortened: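 Read-out: well-mean spike rate (spikes/recording length/electrodes), % change from 40 min pre-dose baseline to 40 min with compound. Rat cortical cultures, DIV 13 or 15, 37 C; 0.03-40 uM; DMSO as negative control.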

[6] = CCTE_Shafer_MEA_acute_burst_number: CCTE's Neural Acute Assay for Single-Electrode Bursts, Shafer Lab (AID 2284013)
Procedure, shortened: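 Rat cortical cultures, DIV 13/15; 40 min baseline, then 40 min with compound 0.03-40 uM, 37 C. Spikes: 300-5000 Hz band-pass, threshold 8x rms noise. Readout = % change in single-electrode bursts vs baseline, loss-of-signal fit.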

[7] = CCTE_Shafer_MEA_acute_burst_duration_mean: CCTE's Neural Acute Assay for Mean Burst Duration, Shafer Lab (AID 2284014);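 further: hits are decreases in mean burst duration relative to DMSO controls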
Procedure, shortened: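 Primary rat cortical neurons on 16-electrode MEA wells, treated on DIV 13 or 15 with compound (0.03-40 uM; ≥3 wells each). 40-min baseline and 40-min exposure recordings at 37 C; percent change in mean burst duration per well versus DMSO.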

[8] = CCTE_Shafer_MEA_acute_interburst_interval_mean: CCTE's Neural Acute Assay for Mean Interburst Interval, Shafer Lab (AID 2284016);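 further: percent change of mean interburst interval versus each well's own pre-dose baseline; curves fitted for decrease in interburst interval relative to DMSO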
Procedure, shortened: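 MEA recording of spontaneous network bursting in primary rat cortical cultures; mean interburst interval was compared before and after a 40-min compound exposure (0.03-40 uM) and expressed as percent change, relative to DMSO.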

[9] = CCTE_Shafer_MEA_acute_burst_percentage_mean: CCTE's Neural Acute Assay for Percentage of Spikes in a Burst, Shafer Lab (AID 2284017)
Procedure, shortened: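 Compounds were tested at 0.03-40 uM on primary rat cortical neuron networks grown over microelectrodes, with at least three wells per compound. Spontaneous firing was recorded for 40 min before and 40 min after dosing, and the change in burst percentage was computed per well.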

[10] = CCTE_Shafer_MEA_acute_burst_percentage_std: CCTE's Neural Acute Assay for Standard Deviation of Burst Percentage, Shafer Lab (AID 2284018);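 further: fitted in the negative direction so actives lower burst percentage SD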
Procedure, shortened: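 Primary rat cortical neurons on 16-electrode MEA wells were recorded 40 min at baseline (DIV 13 or 15), then 40 min after compound (0.03-40 uM), at 37 C. Well value is SD across electrodes of spikes-in-bursts/total spikes; endpoint is percent change, DMSO-referenced.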

[11] = CCTE_Shafer_MEA_acute_per_network_burst_spike_number_mean: CCTE's Neural Acute Assay for Average Number of Spikes in a Network Burst, Shafer Lab (AID 2284019);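 on AC50: curve fitted for loss of signal so actives reduce spikes per network burst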
Procedure, shortened: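 Primary rat cortical neurons on 16-electrode MEA wells, DIV 13 or 15, 37 C; 40-min baseline then 40-min recording with compound (0.03-40 uM). Spikes per network burst (total spikes/number of bursts) expressed as percent change from baseline, DMSO reference.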

[12] = target: Retinoic acid receptor RXR-alpha (Homo sapiens) (UniProt P19793); assay: TOX21_TR_RXR_BLA_Agonist_Followup_ratio: Tox21 Thyroid Hormone Receptor beta Retinoid X Receptor alpha (RXRa) Agonism Beta-lactamase (BLA) Follow-Up Assay, Ratio (AID 2283968; active means hit-call score of the fitted dose curve at least 0.9, where 1 is the maximum)
Retinoic acid receptor RXR-alpha (Homo sapiens), sequence (P19793 whole entry, looked up): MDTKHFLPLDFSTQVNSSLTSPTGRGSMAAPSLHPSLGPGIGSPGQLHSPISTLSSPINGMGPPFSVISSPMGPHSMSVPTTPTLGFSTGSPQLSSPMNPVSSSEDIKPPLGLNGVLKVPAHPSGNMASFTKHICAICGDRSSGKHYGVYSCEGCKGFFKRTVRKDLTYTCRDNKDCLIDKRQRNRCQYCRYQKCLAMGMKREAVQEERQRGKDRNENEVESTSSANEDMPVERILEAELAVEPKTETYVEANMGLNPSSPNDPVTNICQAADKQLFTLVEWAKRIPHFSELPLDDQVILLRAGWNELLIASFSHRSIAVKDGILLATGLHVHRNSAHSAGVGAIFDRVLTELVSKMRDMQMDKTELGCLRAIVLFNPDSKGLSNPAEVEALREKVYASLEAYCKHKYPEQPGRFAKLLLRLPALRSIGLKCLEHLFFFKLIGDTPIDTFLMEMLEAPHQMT
Procedure, shortened: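 RXRa-UAS-bla HEK293T cells, 5 h attachment at 37C/5% CO2, then 11 concentrations in triplicate for 16 h; 9-cis retinoic acid positive control. FRET-B/GCCF4-AM substrate 2 h at room temperature; 460:530 nm ratio, fitted for gain versus DMSO.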

[13] = TOX21_TR_RXR_BLA_Agonist_Followup_viability: Viability Assessment in the Tox21 Thyroid Hormone Receptor beta Retinoid X Receptor alpha (RXRa) Agonism Beta-lactamase (BLA) Follow-Up Assay (AID 2283970; active means hit-call score of the fitted dose curve at least 0.9, where 1 is the maximum)
Procedure, shortened: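 RXRa-UAS-bla HEK293T cells, 2,500/well in phenol red-free DMEM with 2% charcoal-stripped FBS, dosed for 16 h at 37C. Viability measured by CellTiter-Glo ATP luminescence; fitted bidirectionally against DMSO baseline, loss of signal indicating cytotoxicity.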

[14] = CCTE_Harrill_HTTr_Viability_MCF7: CCTE's 6-hour Cell Viability Assessment for the High-Throughput Transcriptomics (HTTr) Platform, in MCF-7 cells cultured in DMEM + 10% fetal bovine serum, Harrill Lab (AID 2284010)
Procedure, shortened: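 MCF-7 cells in DMEM + 10% FBS, 384-well, exposed 6 h to an eight-point dilution series. Membrane integrity scored by high-content imaging of propidium iodide exclusion; bidirectional fit versus DMSO.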

[15] = CCTE_Harrill_HTTr_Apoptosis_MCF7: CCTE's 6-hour Apoptosis Assessment for the High-Throughput Transcriptomics (HTTr) Platform, in MCF-7 cells cultured in DMEM + 10% fetal bovine serum, Harrill Lab (AID 2284011)
Procedure, shortened: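 MCF-7 cells in DMEM + 10% FBS exposed 6 h to chemicals over an eight-point dilution series. Caspase-3/7 activation imaged by high-content CellEvent Green staining; fitted bidirectionally versus DMSO.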

[16] = CCTE_Harrill_HTTr_CellCount_MCF7: CCTE's Cell Proliferation Assessment for the High-Throughput Transcriptomics (HTTr) Platform, Harrill Lab (AID 2284012; active means hit-call score of the fitted dose curve at least 0.9, where 1 is the maximum;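 further: cells exposed to compound for six hours; intended direction is loss of nuclei count meaning fewer cells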)
Procedure, shortened: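 MCF7 cells exposed 6 hours to an eight-point dilution series; Hoechst-stained nuclei counted by high-content imaging. Bidirectional curve fitting against DMSO baseline.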

DIO1 (gene 1733) = assay: CCTE_GLTED_hDIO1: CCTE's human Deiodinase 1 (DIO1) Inhibition Assay, Great Lakes Toxicology and Ecology Division (GLTED) Lab (AID 2283987; active means hit-call score of the fitted dose curve at least 0.9, where 1 is the maximum;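 further: isolated human DIO1 enzyme in a cell-free setup rather than cells; enzyme activity read as free iodide liberated from substrate via Sandell-Kolthoff colorimetry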)
Procedure, shortened: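 Cell-free human DIO1 enzyme incubated 3 h with test chemical; iodide freed from substrate then measured by Sandell-Kolthoff absorbance. Run in triplicate; loss of signal relative to DMSO taken as inhibition.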

[17] = target: Nucleoli Translocation, AR (gene 367) (UniProt P10275); assay: UPITT_HCI_U2OS_AR_TIF2_Nucleoli_Agonist: University of Pittsburgh U2OS Androgen Receptor-Transcriptional Intermediary Factor 2 (AR-TIF2) Agonism High Content Imaging Assay for Nucleoli Translocation (AID 2283998; active means hit-call score of the fitted dose curve at least 0.9, where 1 is the maximum)
Procedure, shortened: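 U2OS cells expressing RFP-tagged human AR and GFP-tagged TIF2; red fluorescence in nucleoli quantified by high-content imaging. Primary screen at 20 uM final (0.2% DMSO); concentration-response 0.195–50 uM (0.5% DMSO), fitted upward versus DMSO.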

Measured: AC50

CCCCC1CCC(O)CC1 (configuration not stated)
inactive: [1] | [2] | [3]

CCOC(=O)C(C#N)=C(c1ccccc1)c1ccccc1
inactive: [4] | [5] | [6] | [7] | [8] | [9] | [10] | [11]

N[C@@H](Cc1cc(I)c(Oc2cc(I)c(O)c(I)c2)c(I)c1)C(=O)O
inactive: [12] | [13] | [14] | [15] | [16]

Oc1ccc2cc(SSc3ccc4cc(O)ccc4c3)ccc2c1
active: DIO1 (gene 1733) 2.62 µM

CCCCCCCCCCCCCCN(CCO)CCO
active: DIO1 (gene 1733) 30.6 µM

CCc1ccc(O)cc1
inactive: [1] | [14] | [15] | [16]

CCOc1ccc(N=Nc2ccc(C=Cc3ccc(N=Nc4ccc(OCC)cc4)cc3S(=O)(=O)O)c(S(=O)(=O)O)c2)cc1
active: DIO1 (gene 1733) 0.72 µM

CC1CCC(C(C)C)C(O)C1 (configuration not stated)
inactive: [1] | [2] | [14] | [15] | [16]

CC(=O)O[C@@H]1CC2CCC1(C)C2(C)C (some centres not stated)
inactive: [1] | [14] | [15]

OCCCCC(O)CO (configuration not stated)
inactive: [12]

CCOC(=O)[C@@H](C)Oc1ccc(Oc2nc3ccc(Cl)cc3o2)cc1
inactive: [1] | [17] | [2] | [3] | [14] | [15] | [16]

C[C@H]1O[C@@H](O[C@H]2[C@@H](O)C[C@H](O[C@H]3[C@@H](O)C[C@H](O[C@H]4CC[C@@]5(C)[C@H](CC[C@@H]6[C@@H]5C[C@@H](O)[C@]5(C)[C@@H](C7=CC(=O)OC7)CC[C@]65O)C4)O[C@@H]3C)O[C@@H]2C)C[C@H](O)[C@@H]1O
inactive: [1] | [2] | [14] | [15] | [16]

O=Cc1ccccc1S(=O)(=O)O
inactive: [12] | [13]

CC(CN=Cc1ccccc1O)N=Cc1ccccc1O (configuration not stated)
active: [11] 15 µM
not listed: [1] | [2] | [3] | [12] | [13] | DIO1 (gene 1733) | [17]
inactive: all other assays above

CS(=O)(=O)OCCCCOS(C)(=O)=O
inactive: [14] | [15] | [16]

CCCN(CCC)S(=O)(=O)c1ccc(C(=O)O)cc1
inactive: [14] | [15]

CCCCCCCCCC(=O)OC
inactive: [14] | [15] | [16]

CN(c1nccc(=O)[nH]1)C1CCN(c2nc3ccccc3n2Cc2ccc(F)cc2)CC1
inactive: [14] | [15]

CS(C)=O
inactive: [14] | [15]

CC(C)NCC(O)COc1ccc(CC(N)=O)cc1 (configuration not stated)
inactive: [14] | [15]

O=c1c(O)c(-c2ccc(O)cc2)oc2cc(O)cc(O)c12
inactive: [14] | [15] | [16]

CS(=O)(=O)c1ccc(C2=C(c3ccccc3)C(=O)OC2)cc1
inactive: [14] | [15] | [16]
